# Most compounds without a hit are left out; they make up all but 3.7% or so of the library.
# Tau fibril ThT – qHTS for Inhibitors of Tau Fibril Formation, Thioflavin T Binding; 270,000 tested, 2.1% active; recombinant tau K18 P301L, heparin-induced fibrillization, ThT fluorescence; Potency, µM (doses to about 57.4 µM), without a hit: top-dose activity, negative = inhibition, hits mostly inhibitors; also: % is scaled to controls: 0 for no effect and ±100 for the full control effect; nearly all actives have a fitted effect of over 55% in size
# Target sequence (P10636 561-689 P618L limits assumed): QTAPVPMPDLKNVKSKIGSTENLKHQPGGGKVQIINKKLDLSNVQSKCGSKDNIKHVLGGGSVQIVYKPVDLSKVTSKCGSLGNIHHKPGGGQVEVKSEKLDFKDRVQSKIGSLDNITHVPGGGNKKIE
#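 Using a mix of unlabeled (15 uM) and Alexa 594-labeled (0.24 uM) tau K18 P301L, heparin-triggered fibrillization over 6 hr at 37 C was scored by ThT fluorescence.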
# HTT cytoprotect – qHTS Multiplex Assay to Identify Dual Action Probes in a Cell Model of Huntington: Cytoprotection (ATP) | PC12 HTT-Q103 induced, cytoprotection, ATP luminescence, 40 h | Potency, µM (series often up to 56.4 µM), for inactives: cytoprotection (ATP increase), hits mostly activators | 230,000 tested, 0.14% active; also: % of control where 0% means no effect; nearly all actives have a fitted effect of over 45% in size
#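 Cells were plated at 1500 per well in phenol red-free DMEM with 5% equine and 5% calf serum. Tebufenozide (100 nM final) and compounds were added, then ATPlite reagent, and luminescence was read.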
# Tau fibril FP – qHTS for Inhibitors of Tau Fibril Formation, Fluorescence Polarization; K18 P301L tau heparin fibrillization, Alexa594 FP, 6 h; Potency, µM (series often up to 57.7 µM), without a hit: at the highest dose activity, negative = inhibition, usual class: inhibitors; 280,000 tested, 0.39% active; AID 1468, 2008; also: % is scaled to controls: 0 for no effect and ±100 for the full control effect; nearly all actives have a fitted effect of over 55% in size
#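 Human tau K18 […] P301L fragment, 15 uM unlabeled plus 0.24 uM Alexa 594-labeled tau (final), with compound and 20 uM heparin in 100 mM sodium acetate pH 7; 6 hr at 37 C, then Alexa 594 FP read.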
# HTT aggregate – qHTS Multiplex Assay to Identify Dual Action Probes in a Cell Model of Huntington: Aggregate Formation (GFP). Potency, µM (highest dose often 46.1 µM), for the others: at the highest dose activity change, negative = inhibition, usual class: inhibitors. 220,000 tested, 1.1% active. PC12 HttQ103-GFP aggregates, Acumen cytometry, 40 h; also: % is scaled to controls: 0 for no effect and ±100 for the full control effect; nearly all actives have a fitted effect of over 60% in size
#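 Multiplexed with ATP-based cell death, this channel scores GFP aggregates in PC12 cells expressing inducible HTTex1-Q103-GFP. Induction used 100 nM tebufenozide; compounds were tested in concentration series.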
# Tau fluor counter – Counterscreen qHTS for Inhibitors of Tau Fibril Formation, Fluorescence Polarization | Potency, µM (doses to about 57.7 µM), for the others: at the top dose activity change, negative = decrease | 280,000 tested, 0.93% active | tau K18 P301L (four-repeat tau fragment) Alexa594 fluorescence, heparin fibrillization; also: % is scaled to controls: 0 for no effect and ±100 for the full control effect; nearly all actives have a fitted effect of over 55% in size
#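 Human K18 P301L tau (15 uM unlabeled plus 0.24 uM Alexa 594-labeled, final) in 100 mM sodium acetate pH 7 was mixed with compound and 20 uM heparin and incubated 6 hr at 37 C.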
# The depositor's hits bear a star; ? = inconclusive; · = no result given; ! = a repeat was not active; [ ] = dose if it differs, or a comment. Calls follow the shape of the dose curve; as a rule, active = well fitted curve in the direction sought with a large enough effect; inconclusive = small, poorly fitted or top-dose-only effect, or another doubt; inactive = no such curve, though single readings can be large; an effect the other way counts as inactive or inconclusive. Potency is read from the fitted curve at half-maximal effect.
SMILES,Tau fibril ThT,HTT cytoprotect,Tau fibril FP,HTT aggregate,Tau fluor counter
Cc1ccc(S(=O)(=O)Nc2ccc(NC(=O)Nc3cccc(C(F)(F)F)c3)cc2)cc1,-11%,1%[10 µM],13µM*,?,2.5µM*[quencher]
Cc1cccc(CCNC(=O)C2CCC(CNS(=O)(=O)c3c(C)cc(C)cc3C)CC2)c1 (stereo unspecified),-17%,·,5%,·,0%
CCOC(=O)c1sc(Nc2nc3c(OC)cccc3s2)cc1C,5%,-11%[10 µM],6%,1%,8%
Oc1ccc(Cc2cc(Cl)cc(Cl)c2O)cc1Cl,·,-2%[10 µM],·,·,·
Cc1cccc(NS(=O)(=O)c2ccc3[nH]c4c(c3c2)CCCCCC4)c1,0%,·,7%,·,11µM*[quencher]
Cc1cccc(N=c2oc3cc(O)ccc3cc2C(N)=O)c1,?,-40%,0%,8.9µM*,?
CCOC(=O)N=Nc1c2ccccc2c2nc3no[nH]c3nc12,?,-183%,?,1.3µM*,-24%
CCC(C)NC(=O)c1cc2cc(S(=O)(=O)N3CCCCC3)ccc2n1C (stereo unspecified),-5%,·,2%,·,-5%
CN1/C(=C\C=N\NC(=O)c2ccc(O)cc2)C(C)(C)c2ccccc21,?,23%[10 µM],14%,-19%,4%
Cc1ccc(C)n1-c1cccc(N)c1,16µM*,-1%[10 µM],-11%,31%,?
N#CC1=C(N)C(C#N)(C#N)C(c2cccnc2)C2CC(c3ccccc3)CC=C12 (stereo unspecified),25µM*,?,?,?,-29%
Cc1c(C(=O)Nc2ccccc2)cn2c(nc3ccccc32)c1C#N,-1%,-3%[0.074 µM],-16%,-18%,0%
COc1ccc2c(c1)c1c(c(=O)n(-c3ccccc3C)c(=O)n1CC(=O)NCc1ccc(C)cc1)n2C,-7%,·,-3%,·,-25%
c1ccc(N/N=C(\Cc2nc3ccccc3[nH]2)c2ccccc2)cc1,?,17%[10 µM],1%,28%,16µM*[quencher]
Cc1noc(C)c1S(=O)(=O)Nc1ccc(C(=O)N2CCN(c3cccc(Cl)c3)CC2)cc1,-19%,1%,3%,?,-20%
COCCNc1cc(N2CCN(C3CCCCC3)CC2)c2noc3c2c1C(=O)c1ccccc1-3,11µM*,·,0%,·,-27%
O=C(Nc1ccccc1)Nc1cc(OCC(F)(F)F)cc(OCC(F)(F)F)c1,-15%,-12%[10 µM],11µM*,?,?
CCOC(=O)c1ccc(CN(Cc2ccc(F)cc2)S(=O)(=O)c2cc(C(=O)Nc3cccc(C(F)(F)F)c3)ccc2F)cc1,7%,·,14µM*,·,0%
O=C1c2cccc([N+](=O)[O-])c2C(=O)N1c1ncn[nH]1,·,-11%[10 µM],·,·,·
CC(C)/C=N/Nc1nc2c(c(=O)n(C)c(=O)n2C)n1C,28µM*,-33%[10 µM],?,-24%[9.22 µM],?
COc1cccc(=O)c2c(C)n(-c3cc(C)cc(C)c3)c(C)c12,28µM*,-21%,?,-8%,-15%
S=c1[nH]nc(-c2ccccc2)n1/N=C/c1ccc(-c2ccccc2Cl)o1,-12%,·,-10%,18%,-27%
COc1ccc(CNc2oc(/C=C/c3cccc(OC)c3)nc2C#N)cc1,?,·,?,·,6.3µM*[quencher]
Cc1ccc(Cc2nc3ccccc3nc2SCC(=O)N2CCCCC2)cc1,-11%,·,10%,·,-7%
O=c1c(Br)c(Br)cnn1-c1ccccc1,32µM*,-97%[10 µM],?,5.6µM*,-6%
SMILES,Tau fibril ThT,HTT cytoprotect,Tau fibril FP,HTT aggregate,Tau fluor counter
C/C(=N/Nc1nc(-c2ccccc2)cc(-c2ccccc2)n1)c1ccc(N)cc1,?,-24%[10 µM],0%,15%,?
O=C(O)c1ccccc1NS(=O)(=O)c1ccc(NNC(=S)Nc2ccc(OC(F)F)cc2)c([N+](=O)[O-])c1,7.1µM*,-41%,25µM*,-6%,10µM*[quencher]
COC(=O)N/N=C/c1cn(CC(C)COc2ccccc2)c2ccccc12 (stereo unspecified),?,·,?,?,14µM*[quencher]
CCSc1nc2ccccc2n1C(=O)/C=C\c1ccc(OC)c(OC)c1,10µM*,0%,?,?,-18%
Oc1c(Br)cc(Br)cc1C=Nc1ccc2c(c1)OCCO2,11µM*,-16%,?,6%,-16%
COc1ccc(Nc2ccc(N3C(=O)CCCC3=O)cc2[N+](=O)[O-])cc1OC,?,9%[10 µM],0%,-12%,-2%
CCCS(=O)(=O)c1nc(S(=O)(=O)c2ccc(C)cc2)c(NCc2ccccc2Cl)s1,0%,·,-10%,·,-22%
COc1ccc(N2CCC(CNC(=S)Nc3cccc(C)c3)C2)cc1 (stereo unspecified),?,36%[10 µM],10%,-3%,14µM*[quencher]
CCC(C)Cn1c(COc2ccc(OC)cc2)nc2ccccc21 (stereo unspecified),?,·,0%,·,-21%
Cc1ccc2[nH]c(=O)c(C(c3nnnn3CC3CCCO3)N3CCc4ccccc4C3)cc2c1 (stereo unspecified),32µM*,-8%,?,-10%,-24%
CC(C)(C)c1ccc(-n2nc(C#N)c(Cl)cc2=O)cc1,?,-192%,2%,5µM*,-10%
Brc1ccc(-c2cn3nc4c(nc3n2)CCCC4)cc1,18µM*,-24%,?,15%,?
COc1cccc2c1C(=O)c1c(O)c3c(c(O)c1C2=O)C[C@@](O)(C(=O)CO)C[C@@H]3OC1C[C@@H](N)[C@H](O)[C@H](C)O1 (stereo partly specified),5µM*,-183%,25µM*,·,9%
COc1ccc2cc(C(=O)N/N=C/c3sc4ccccc4c3O)ccc2c1,1.3µM*,-5%[10 µM],-6%,?,7.9µM*[quencher]
CCCc1ccc(OC(=O)c2cccs2)cc1,-11%,-2%,-13%,8%[9.22 µM],-12%
Cc1cc(C)cc(NC(=O)C(=O)NCC(c2ccc3c(c2)OCO3)N2CCN(C)CC2)c1 (stereo unspecified),-6%,·,-1%,·,-5%
O=C(CSc1nc2ccccc2s1)Nc1nccs1,-4%,3%,1%,20µM*,-2%
CC(=O)Nc1ccc(OC(=O)c2ccc(Br)c([N+](=O)[O-])c2)cc1,25µM*,-26%,?,11%,?
O=C(CCCCn1c(=O)c2ccccc2n(Cc2ccc(F)cc2)c1=O)NCc1ccco1,-2%,-80%[10 µM],2%,1µM*,-4%
O=C(Nc1ccccc1)Nc1ccc(Oc2cccnc2)nc1,8%,-3%[10 µM],3%,2%[9.22 µM],-7%

# Screening data: PubChem BioAssay, National Center for Advancing Translational Sciences (NCATS)
